40 sequences from the OligoGym collection can be followed below.
Also: reference of the scale not given here.

For the first assay, the target named is NGDN. In words: pooled miR-30 sensor sort-seq; sequence = guide strand. As to conditions: shRNA.
TAATGTACTGGAACCAAGCGTG had a sensor-assay potency score (higher = more potent) of -0.00853.

As to TTCGCCGTCCTTTCTCTCGCTT, the sensor-assay potency score (higher = more potent) is -0.269.

TTGCTCATCATATTGCTGGGAT yielded a sensor-assay potency score (higher = more potent) of 0.439.

In the case of TTCTAGACGCTTCTTCTCCCGC, the sensor-assay potency score (higher = more potent) is -0.831.

The sequence TTGCTCGTTTTCGCCGTCCTTT had a sensor-assay potency score (higher = more potent) of -1.03.

Sequence TTTCTGTAGGATAGGCACCAGC registered a sensor-assay potency score (higher = more potent) of -1.35.

TAGGATTCTGATCCTCATCAAG displayed a sensor-assay potency score (higher = more potent) of -1.32.

On to TGTCACTGCAGTCTTGATCAGC, for which the sensor-assay potency score (higher = more potent) is -0.949.

Sequence TTTCTCTCGCTTACTGACGCTC registered a sensor-assay potency score (higher = more potent) of -0.845.

In turn, TACAGCCATCACTTGCTCCTGG returned a sensor-assay potency score (higher = more potent) of -0.0207.

Consider ATATTTCTTAGACACTCCCTTC, for which the sensor-assay potency score (higher = more potent) is -0.888.

Turning to TTTTCTTCCGACCTTTCTGAGG, the sensor-assay potency score (higher = more potent) is -1.13.

In the next assay the target is NHP2. The description is as above. As to conditions: shRNA.
Consider TTTGTAGAGCTTCCGCGTGAGG, for which the sensor-assay potency score (higher = more potent) was -1.63.

As to TTCTGAACCTCTTTCACCCCGC, the sensor-assay potency score (higher = more potent) was -0.0214.

Consider TAGAGCTTCCGCGTGAGGCGGC, for which the sensor-assay potency score (higher = more potent) was -0.484.

TTTCTTGATGCATTTGTAGAGC: the sensor-assay potency score (higher = more potent) is -0.635.

TTCTGCTTCACCGCTTTCTTGA showed a sensor-assay potency score (higher = more potent) of -0.609.

The sequence TAGACATAGGGCAAATTTCGGT returned a sensor-assay potency score (higher = more potent) of -0.754.

TTGACCATTATCACACAGGTGG: the sensor-assay potency score (higher = more potent) was -0.273.

For the sequence TCTGCTTCTGCTTCACCGCTTT, the sensor-assay potency score (higher = more potent) was determined as 0.228.

TTCACCGCTTTCTTGATGCATT displayed a sensor-assay potency score (higher = more potent) of -0.959.

TTGACCAGCAGCTCCTGGTAGG: the sensor-assay potency score (higher = more potent) is -0.886.

Take TGCATTTGTAGAGCTTCCGCGT: the sensor-assay potency score (higher = more potent) was -0.805.

TTTCTGAACCTCTTTCACCCCG came in with a sensor-assay potency score (higher = more potent) of 0.283.

For a further assay, the target named is NKIRAS2. The description is as above. As to conditions: shRNA.
Sequence TTGCGTCATCTTGCTGGCCAAG had a sensor-assay potency score (higher = more potent) of -1.52.

TATTGTGTCCAACCAATGCATC had a sensor-assay potency score (higher = more potent) of -1.63.

TTTGTCAATCTCCTTCTTGAGC: the sensor-assay potency score (higher = more potent) is -1.29.

TTATTGTGTCCAACCAATGCAT returned a sensor-assay potency score (higher = more potent) of -0.509.

In turn, AAAGACTCTCTGCTATCTGTGC registered a sensor-assay potency score (higher = more potent) of -0.545.

TTGAGCAGCTCCACACGCTGAA yielded a sensor-assay potency score (higher = more potent) of -0.404.

The sequence TATAATAGGAACTCAGACCCAA showed a sensor-assay potency score (higher = more potent) of -0.0468.

As to TCTCGATCATCTCCGAACCCAC, the sensor-assay potency score (higher = more potent) is -1.49.

For TTGCCAAGGACCACGATGGTGA, the sensor-assay potency score (higher = more potent) was -0.541.

TGTAAGTCACACTTGTTGCCAA: the sensor-assay potency score (higher = more potent) turned out to be 0.157.

TGCGTCTCGATCATCTCCGAAC: the sensor-assay potency score (higher = more potent) is -1.51.

TTGTTCTTCCGGCTGAGGGGGA had a sensor-assay potency score (higher = more potent) of -0.774.

Another assay concerns the target NKPD1. The assay is described as above. As to conditions: shRNA.
With TACAACAGGTCGTCGCGGCTCT, the sensor-assay potency score (higher = more potent) was -0.332.

The sequence TCGCACATGAAACCCAGCTGGC gave a sensor-assay potency score (higher = more potent) of -0.962.

TTGAGCAGGCTGCCGCTCGGGC registered a sensor-assay potency score (higher = more potent) of -0.937.

TTGTCGCGGAAAACGTCCCAGA showed a sensor-assay potency score (higher = more potent) of -1.15.
